Assay outcomes deposited in PubChem by several laboratories.
Dyrk1A ADPGlo = blocks rat Dyrk1A kinase activity. Q63470. ADP-Glo luminescence, NFATc1 peptide. inhibition, % at 12.5 µM. 0.43% of 310,000 active. AID 504441; in the data active = inhibition above about 50%;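 also: plate controls were vehicle with enzyme for no effect and no enzyme for full effect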
NPR2 activator = GC-B (human) receptor activation; P20594; HEK293-GC-B cells, CNP EC30, cGMP TR-FRET; 0% at EC30 CNP, 100% saturating CNP; activation, % at 10 µM; 0.11% of 370,000 active; AID 1920062;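 active = activation at 10 µM reaching about 35% in either raw or pattern-adjusted values, limit read from the data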
HSF-1 act = increases HSF-1 driven luciferase reporter signal | NIH3T3-HGL HSF-1 luciferase reporter, MG132, 8 h; 100% = twice DMSO control signal | 1.7% of 300,000 active | activation, % at 9 µM;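 active = mean replicate activation of at least 50% with a set share of replicates each reaching 50%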;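 also: 0% = median of the neutral control wells and 100% = twice that signal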
NPR1 activator = GC-A (human) enzyme activation | P16066 | HEK293 GC-A cells, cGMP TR-FRET, EC30 ANP; 0% at EC30 ANP, 100% saturating ANP | activation, % at 10 µM | 0.14% of 370,000 active; in the data active = activation above about 40%
Target sequence (P16066 whole entry, looked up): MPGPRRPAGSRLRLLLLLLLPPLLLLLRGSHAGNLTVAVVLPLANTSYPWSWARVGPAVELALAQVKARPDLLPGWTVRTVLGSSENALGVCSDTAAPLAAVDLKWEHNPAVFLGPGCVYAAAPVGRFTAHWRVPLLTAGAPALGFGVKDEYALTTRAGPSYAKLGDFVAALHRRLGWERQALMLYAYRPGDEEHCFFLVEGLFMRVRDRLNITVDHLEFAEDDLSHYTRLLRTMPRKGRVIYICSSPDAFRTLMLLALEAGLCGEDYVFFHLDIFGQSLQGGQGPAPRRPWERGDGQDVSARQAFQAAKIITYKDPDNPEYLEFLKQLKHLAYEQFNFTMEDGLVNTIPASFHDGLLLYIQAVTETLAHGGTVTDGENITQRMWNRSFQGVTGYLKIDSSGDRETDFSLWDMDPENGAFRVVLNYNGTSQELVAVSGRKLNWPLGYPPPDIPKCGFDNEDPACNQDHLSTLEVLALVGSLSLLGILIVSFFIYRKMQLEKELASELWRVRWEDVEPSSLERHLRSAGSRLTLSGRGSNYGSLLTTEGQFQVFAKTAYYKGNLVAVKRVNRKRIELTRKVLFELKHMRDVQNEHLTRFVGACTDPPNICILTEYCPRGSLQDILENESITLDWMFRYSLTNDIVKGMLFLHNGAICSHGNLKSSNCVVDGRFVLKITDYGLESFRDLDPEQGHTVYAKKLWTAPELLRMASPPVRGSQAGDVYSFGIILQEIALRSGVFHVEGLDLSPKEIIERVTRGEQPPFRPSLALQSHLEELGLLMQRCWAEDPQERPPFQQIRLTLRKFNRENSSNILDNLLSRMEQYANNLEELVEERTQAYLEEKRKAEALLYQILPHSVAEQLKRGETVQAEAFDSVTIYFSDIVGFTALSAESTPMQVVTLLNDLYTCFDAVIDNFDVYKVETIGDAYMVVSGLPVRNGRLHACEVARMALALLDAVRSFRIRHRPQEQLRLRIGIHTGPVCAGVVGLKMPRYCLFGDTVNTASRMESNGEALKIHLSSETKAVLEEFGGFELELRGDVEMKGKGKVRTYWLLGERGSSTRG
HSF1 inhib = HSF1 inhibition; NIH3T3-HGL HSE-luciferase, MG132-induced, luminescence 8 h; stronger effect = lower value; activity change, negative = inhibition, % at 7.5 µM (by protocol); 0.77% of 300,000 active; AID 2098;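 active = more than half of replicate wells show activity change below -50%, luminescence cut by over half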;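 also: luciferase reports HSF-1 transcriptional activity via heat shock element; 0% = median of DMSO wells and -100% = zero luminescence signal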
aDG glyco up = alpha-DG glycosylation activation; Pro5-aDG cells, alpha-DG glycosylation AlphaScreen (IIH6); 0% Pro5, 100% B10-LARGE cell signal; activation, % at 10 µM; 0.22% of 360,000 active;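 active = activation of at least 8% versus controls, or a plate z-score of at least 8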;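 also: Pro5 are CHO cells carrying HIG-tagged alpha-DG that lacks glycosylation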
* hit, by the source's call. Rows were chosen to be rich in hits. Some 2.5% of all compounds tested hit in one or more screens of this group.

`CC(=O)Oc1ccc(C(=O)Cc2ccccn2)c(O)c1` gave Dyrk1A ADPGlo -5, NPR2 activator -6, HSF-1 act 1, NPR1 activator 0, HSF1 inhib -1 and aDG glyco up 0.
For Cc1cc(C)c(S(=O)(=O)Nc2c(C)[nH]c(=O)[nH]c2=O)c(C)c1 the results were Dyrk1A ADPGlo 2, NPR2 activator 2, HSF-1 act 14, NPR1 activator 1, HSF1 inhib 4 and aDG glyco up 0.
For O=C(NCc1ccccn1)c1nc(-c2cccs2)no1 the results were Dyrk1A ADPGlo 9, NPR2 activator 3, HSF-1 act 8, NPR1 activator 0, HSF1 inhib -7 and aDG glyco up 0.
Screening O=C(Nc1ccc(Cl)cc1)N1CCc2ccccc2C1 returned Dyrk1A ADPGlo -3, NPR2 activator -8, HSF-1 act 80*, NPR1 activator -3, HSF1 inhib 42 and aDG glyco up 1.
For Cc1ccc(S(=O)(=O)N(C)C[C@H]2Oc3ncc(-c4ccccc4)cc3C(=O)N([C@@H](C)CO)C[C@@H]2C)cc1 the results were NPR2 activator 0, NPR1 activator 2 and aDG glyco up 0.
`CC(=O)c1ccc(NC(=O)c2ccc([N+](=O)[O-])o2)cc1` gave Dyrk1A ADPGlo 9, NPR2 activator -2, HSF-1 act 91*, NPR1 activator -9, HSF1 inhib 94 and aDG glyco up 0.
For Cc1ccc2c(COC(=O)c3ccccc3Br)cc(=O)oc2c1 the results were Dyrk1A ADPGlo -4, NPR2 activator -11, HSF-1 act 88*, NPR1 activator -2, HSF1 inhib 44 and aDG glyco up 0.
`NNC(=O)c1ccc(Cn2cc(Cl)cn2)cc1` gave Dyrk1A ADPGlo 2, NPR2 activator 1, HSF-1 act 10, NPR1 activator 1, HSF1 inhib -2 and aDG glyco up 0.
Screening Cc1ccc2c(CN3CCN(S(=O)(=O)/C=C/c4ccccc4)CC3)cc(=O)oc2c1 returned Dyrk1A ADPGlo -1, NPR2 activator -5, HSF-1 act 78*, NPR1 activator -13, HSF1 inhib 28 and aDG glyco up 0.
For Cc1ccc(N(CCCCN2C(=O)c3ccccc3C2=O)C(=O)c2cccc([N+](=O)[O-])c2)cc1 the results were Dyrk1A ADPGlo 5, NPR2 activator 1, HSF-1 act 70*, NPR1 activator -2, HSF1 inhib 35 and aDG glyco up 0.
`Cc1ccc(NC(=O)CN(C)C(=O)Cn2ncc(Cl)c(Cl)c2=O)cc1` gave Dyrk1A ADPGlo 2, NPR2 activator 1, HSF-1 act 52*, NPR1 activator 31, HSF1 inhib 29 and aDG glyco up 0.
For COC(=O)c1cn(NC(=O)c2cc([N+](=O)[O-])ccc2F)c(=O)c2ccccc12 the results were Dyrk1A ADPGlo -2, NPR2 activator -2, HSF-1 act 22, NPR1 activator -2, HSF1 inhib -7 and aDG glyco up -1.
Screening N#Cc1ccc(-c2cccnc2)nc1SCc1ccc(Cl)cc1Cl returned Dyrk1A ADPGlo 2, NPR2 activator 42*, HSF-1 act 30, NPR1 activator 35, HSF1 inhib 31 and aDG glyco up 0.
For COc1cccc(C(=O)Nc2ccccc2)c1 the results were Dyrk1A ADPGlo 6, NPR2 activator 4, HSF-1 act 30, NPR1 activator 3, HSF1 inhib 3 and aDG glyco up 0.
For CC(C)Cc1nc(N2CCN(C(=O)c3ccco3)CC2)c(C#N)c2c1CCCC2 the results were Dyrk1A ADPGlo 2, NPR2 activator 119*, HSF-1 act 8, NPR1 activator -2, HSF1 inhib 14 and aDG glyco up 0.
Screening O=C(NC1C(=O)NNC1c1ccccc1)c1ccc(F)cc1 (stereo unspecified) returned Dyrk1A ADPGlo 0, NPR2 activator -1, HSF-1 act 3, NPR1 activator -1, HSF1 inhib 7 and aDG glyco up 0.
Screening CC1CC(C)CN(C(=O)c2cc3cc(Br)cc(Br)c3o2)C1 (stereo unspecified) returned Dyrk1A ADPGlo 2, NPR2 activator 2, HSF-1 act 67*, NPR1 activator 1, HSF1 inhib 34 and aDG glyco up 0.
`CCOc1c2ccc(C(=O)NCc3ccco3)cc2nn1CC` gave Dyrk1A ADPGlo -7, NPR2 activator 7, HSF-1 act -4, NPR1 activator 1, HSF1 inhib 7 and aDG glyco up 0.
`CCCC(=O)Nc1ccc2c(c1)nc(CN1CCN(C(=O)OCC)CC1)n2CC` gave Dyrk1A ADPGlo -3, NPR2 activator 1, HSF-1 act 8, NPR1 activator -1, HSF1 inhib -9 and aDG glyco up 0.
COc1ccc(C(=O)c2c(C(F)(F)F)oc3c2C(=O)c2ccccc2C3=O)cc1OC was read as Dyrk1A ADPGlo -2, NPR2 activator 2, HSF-1 act -38, NPR1 activator -3, HSF1 inhib -39 and aDG glyco up 5.7*.
For O=C(CCCl)Nc1nc2c(s1)CCc1ccccc1-2 the results were Dyrk1A ADPGlo 15, NPR2 activator 3, HSF-1 act 175*, NPR1 activator 4, HSF1 inhib 146 and aDG glyco up 0.
Screening O=C(Nc1cccc(S(=O)(=O)N2CCCCC2)c1)c1ccc([N+](=O)[O-])o1 returned Dyrk1A ADPGlo -1, NPR2 activator -1, HSF-1 act 74*, NPR1 activator -7, HSF1 inhib 56 and aDG glyco up 0.
For CCc1ccccc1NC(=O)CN(C)C(=O)c1cc(C2CC2)nc2c1cnn2C(C)C the results were Dyrk1A ADPGlo 2, NPR2 activator -4, NPR1 activator -4 and aDG glyco up 0.
`O=C(Nc1ccc2oc(-c3ccncc3)nc2c1)c1ccc([N+](=O)[O-])o1` gave Dyrk1A ADPGlo -4, NPR2 activator -5, HSF-1 act 84*, NPR1 activator -1, HSF1 inhib 101 and aDG glyco up 0.
For CC1(Cc2ccc(C(F)(F)F)nc2)C(=O)Nc2cc(-c3ccccc3Cl)ccc21 (stereo unspecified) the results were NPR2 activator 2, NPR1 activator 42* and aDG glyco up 1.
Screening O=C(NCCN1Cc2ccccc2C1=O)c1cccs1 returned Dyrk1A ADPGlo 10, NPR2 activator 6, HSF-1 act 62*, NPR1 activator -1, HSF1 inhib 42 and aDG glyco up 0.
Screening CCOc1ccc2nc(N(Cc3ccccc3)C(=O)CCNC(C)=O)sc2c1 returned Dyrk1A ADPGlo -4, NPR2 activator 0, HSF-1 act 57*, NPR1 activator 1, HSF1 inhib 15 and aDG glyco up 0.
For O=C(Cn1c(=O)oc2ccccc21)NCc1ccco1 the results were Dyrk1A ADPGlo 1, NPR2 activator 6, NPR1 activator 3 and aDG glyco up 0.
